# Laboratory results reported in PubChem BioAssay AID720517 (National Center for Advancing Translational Sciences (NCATS), 2013).
# Records with an inconclusive call do not appear. Entries that show only a call come without a potency. Active and inactive are the calls of the source. Calls come from the whole dose curve; as a rule, active = well fitted activation curve with a large enough effect; inconclusive = small, poorly fitted or top-dose-only effect; inactive = flat fitted curve, though single readings scatter.
# Experiment: qHTS for Inhibitors of Cell Surface uPA Generation: FP59 Counterscreen for Cherry-picked Compounds
# Conditions: FP59 anthrax toxin cytotoxicity counterscreen, cells; series mostly up to 115 µM
row,SMILES,Potency
1,Cc1ccc(NC(=O)c2ccc(=O)[nH]n2)cc1S(=O)(=O)Nc1ccccc1Cl,inactive
2,Cc1cccc(-c2nc(CS(=O)CC(=O)NCc3cccs3)c(C)o2)c1 (centres undefined),inactive
3,CCC(C)Sc1nnc(NS(=O)(=O)Cc2ccccc2)s1 (centres undefined),inactive
4,Cc1[nH]c2ccc(C(=O)OC(C)C(=O)NC3CCCCC3C)cc2c1C (centres undefined),inactive
5,COC(=O)COc1cc2ccccc2cc1C(=O)Nc1ccccc1,inactive
6,COc1ccc(C(=O)N[C@H](C(=O)NCc2cccs2)C(C)C)cc1,inactive
7,Cn1c(=O)c(=O)n(C)c2cc(S(=O)(=O)CCC(=O)Nc3ccc(F)cc3)ccc21,inactive
8,O=C(C[C@H]1C[C@H](C(=O)N2CCOCC2)[C@@]2(CCC3CCCC3)c3[nH]c4cc(-c5ccco5)ccc4c3CCN2C1=O)NCc1cccc(C(F)(F)F)c1,inactive
9,CC(/C=C1\SC(=S)N(CCCC(=O)Nc2ccc(C(=O)O)cc2)C1=O)=C\c1ccccc1,inactive
10,COc1cc(CN2CCN(c3ncccn3)CC2)cc(OC)c1,inactive
11,Cc1noc(C)c1CSCC(=O)Nc1cc(Cl)ccc1N1CCCCC1,inactive
12,CCN(CC(=O)NCc1ccc(F)cc1)CC(=O)Nc1ccccc1-c1ccccc1,inactive
13,O=C(NC(=O)c1ccccc1)Nc1cccc(S(=O)(=O)N2CCCCC2)c1,inactive
14,CC(C)(C)S(=O)(=O)N1C[C@H]2CC/C=C\C/C(c3ccccc3)=C\2[C@@H]1CCO,inactive
15,CCN(CC(=O)Nc1c(F)cccc1F)C(=O)c1ccc(-c2ccc(C(C)=O)cc2)o1,inactive
16,Cc1nc(NC2CCCCC2)c2nnn(Cc3ccccc3Cl)c2n1,inactive
17,O=C(CN1CCN(Cc2ccc(Cl)cc2)C1=O)NCc1cccs1,inactive
18,COCCNC(=O)C(c1c[nH]c2ccccc12)N(C(=O)c1snc(C(N)=O)c1N)c1cccc(OC)c1 (centres undefined),inactive
19,c1csc(CN2CCOCC2)c1,inactive
20,CC(C)(C)OC(=O)C[C@@H]1C/C=C\C[C@@H](CC(=O)N(CCO)Cc2ccccc2)C(=O)N[C@H](Cc2c[nH]c3ccccc23)COC1=O,inactive

row,SMILES,Potency
1,O=C(COC(=O)C1CC2C=CC1C2)NCc1ccccc1Cl (centres undefined),inactive
2,CCC(C)Nc1cc(C)nc2ncnn12 (centres undefined),inactive
3,Cc1[nH]c2ccccc2c1C(=O)C(C)OC(=O)c1ccccc1NCCO (centres undefined),inactive
4,CCC(NC(=O)Cc1c(C)c2c(cc(C)c3c(C)c(C)oc32)oc1=O)C(=O)O (centres undefined),inactive
5,COc1ccc(CNC(=O)C2(CC3CC(c4ccccc4)=NO3)CCNCC2)cc1 (centres undefined),inactive
6,O=C(/C=C/c1cccc(Oc2ccccc2)c1)N1CCOCC1,inactive
7,C=C(C)C(=O)O[C@H]1C/C(C)=C\C(=O)/C=C(\C)[C@H](O)[C@@H]2OC(=O)C(=C)[C@@H]21,inactive
8,C[C@@]12C(=O)N(CC3CCCO3)CC(=O)N1[C@H]1c3cc(Cl)ccc3OC[C@@H]1[C@@H]2c1ccccc1 (some centres undefined),inactive
9,NS(=O)(=O)c1ccc(CCNC(=O)c2ccc(Cl)s2)cc1,inactive
10,CC(C)C[C@H]1CN([C@@H](CC(C)C)CN2CCCC2CN2C(=S)NC[C@@H]2Cc2ccc(O)cc2)C(=S)N1CC1CCCCC1 (some centres undefined),inactive
11,CC(=O)NS(=O)(=O)c1ccc(NC(=O)c2cccc(OCc3c(C)noc3C)c2)cc1,inactive
12,NC(=O)c1cc2ccncc2c2ccccc12,inactive
13,Cn1c(SCC(=O)NNC(=O)c2ccc(Br)cc2)nnc1-c1cccnc1,inactive
14,COc1cc(CNCCc2ccccc2)cc(Br)c1OCC(=O)Nc1ccccc1C,inactive
15,C/C(=N\NC(=S)NC(C)C)c1ccc(Cl)s1,inactive
16,COc1cc2cc(CN(CCN3CCOCC3)C(=O)Nc3ccc(F)cc3)c(=O)[nH]c2cc1OC,inactive
17,Cc1ccc(NC2CCCN(C(=O)Cc3nonc3C)C2)cc1C (centres undefined),inactive
18,O=C(NCc1ccccn1)C1CCN(C(=O)c2cc3sccc3n2Cc2ccc(F)cc2)CC1,inactive
19,COc1ccc([C@H]2CC(=O)C=C(c3ccc(CNC(=O)OC(C)(C)C)cc3)C2)cc1,inactive
